A number with no mark means an inactive call.

This test in a line: changes in parasitized red cell lysis, either direction – P. falciparum Indochina, OD700, 3 h, PSAC antagonist project, primary screen (AID 1156). Conditions: P. falciparum-infected erythrocytes, osmotic lysis, higher = more signal, called active from +8 up or from −8 down.
As for `COc1ccc([Si](C)(C)[C@@H]2[C@@H](CCO)O[C@]3(C(=O)N(Cc4ccc(NC(C)=O)cc4)c4ccccc43)[C@H]2C)cc1`, the z-score was -0.199. The value for `CCCCC(=C=CC[C@H](O)c1ccccc1OCCO)C[C@H](O)COCc1ccccc1` was 0.725. For `COC(=O)[C@H]1COC(c2ccc(OCCCO)cc2)=N1`, the z-score was 0.0031. Consider `CC(C)C[C@@H]1NC(=O)[C@H]2C[C@@H](C(=O)NCCCCCCN(C)C)[C@@H](c3cccc(OCCO)c3)N2C1=O`, for which the z-score is 1.04. For the molecule `O=C1O[C@@H](c2ccccc2)[C@@H](c2ccccc2)N2[C@@H](c3ccccc3OCCO)[C@]3(C(=O)Nc4ccc(C#CCCO)cc43)[C@@H](C(=O)O)[C@H]12`, the z-score is 0.152. Under `CC(C)NC(=O)[C@@]1(C)c2ccccc2C(=O)N(Cc2cc(F)cc(C(F)(F)F)c2)[C@H]1c1ccc(CO)cc1` stands 0.943. For the molecule `O=C1O[C@@H](c2ccccc2)[C@@H](c2ccccc2)N2[C@@H](c3ccc(OCCO)cc3)[C@]3(C(=O)Nc4ccccc43)[C@@H](C(=O)N3CCN(c4ncccn4)CC3)[C@H]12`, the z-score is 2.06.

As for `CCc1cc2c(nc1CC)CCN(CCC(C)=NOC[C@@H](O)[C@H]1O[C@@H]3OC(C)(C)O[C@@H]3[C@H]1O)C2`, the z-score was 0.0286. Take `C=CC[C@@H]1C=C[C@H](ON=C(C)CCN2CCc3nc(CC)c(CC)cc3C2)[C@@H](CO)O1`: the z-score was 0.412. With `CN(C)CCCNC(=O)[C@@H]1c2ccccc2C(=O)N(Cc2cc(F)cc(C(F)(F)F)c2)[C@H]1c1ccc(CO)cc1`, the z-score is 2.38. For the molecule `O=C1[C@H]2[C@H]3[C@H](O)[C@H](O)CC(=NOC[C@@H](O)COCc4ccco4)[C@H]3CC[C@H]2C(=O)N1c1cccc(Oc2ccccc2)c1`, the z-score is 1.28. In the case of `CS(=O)(=O)CCOC(=O)C1=CC(CCCO)=CC(c2cccs2)N(Cc2cccc(OC(F)(F)F)c2)C=C1C(=O)OCCS(C)(=O)=O` (stereo unspecified), the z-score was 0.813. As for `CC(CCC(=O)OC[C@H]1O[C@H](C#Cc2ccccc2)C=C[C@@H]1Oc1ccc(C)cc1)=NO[C@@H](C)c1cn([C@H](CO)Cc2ccccc2)nn1`, the z-score was 1.78. Under `COc1ccc(O[C@H]2C=C[C@@H](c3ccccc3)O[C@@H]2COC(=O)CCC(C)=NO[C@@H](C)c2cc(-c3c(C)cc(C)cc3C)no2)cc1` stands 0.488; under `CC(C)[C@@H](OCc1ccccc1)[C@H](C)C=NO[C@H](C)c1cn([C@H](CO)Cc2ccccc2)nn1`, -0.525; under `COc1cccc([C@H]2Oc3ccc(OC)cc3C(=NOC(C)CN3CCCc4nc(C)c(C)cc43)[C@@H]2O)c1` (stereo partly specified), 0.714.

Turning to `O=C1C[C@@H](O)[C@@H](O)[C@@H]2[C@@H]3C(=O)N(C4CCCCC4)C(=O)[C@@H]3CC[C@H]12`, the z-score was -0.059.

For `COc1ccc([Si](C)(C)[C@H]2[C@H](CC(=O)N3CCC[C@H]3CO)O[C@@]3(C(=O)N(Cc4cccc(N5C(=O)COc6ccccc65)c4)c4ccccc43)[C@@H]2C)cc1`, the z-score is -0.749. Regarding `CC(C)NC(=O)[C@@]1(c2ccc([N+](=O)[O-])cc2)CC(=O)N(CC23CC4CC(CC(C4)C2)C3)[C@@H]1c1ccc(CO)cc1I`, the z-score was 1.59. Under `C=CCOC(=O)[C@H]1[C@@H]2C(=O)O[C@@H](c3ccccc3)[C@@H](c3ccccc3)N2[C@@H](c2ccc(OCCOC(=O)[C@H]3C[C@H]4C(=O)N5CCC[C@H]5C(=O)N4[C@H]3c3cccc(OCCO)c3)cc2)[C@]12C(=O)Nc1ccc(I)cc12` stands -2.53; under `CC(C)CN1CCc2nc(-c3ccccc3)c3c(c2CC1)CO[C@@H](C)C3`, 0.923. Under `CC(C)OC(=O)C=C1C[C@@H](c2ccc(C#N)cc2)O[C@@H](c2ccc(C#N)cc2)O1` stands 0.78; under `C=CC[C@@H]1C=C[C@H](ON=C[C@@H](OC)[C@H](C)C=CCC(=O)OC)[C@@H](CO)O1`, -0.335. For the molecule `CN1C(=O)C2C(C1=O)C1C=C(CCCO)C2C(c2ccc(CN3CCCC3)cc2)N1C` (stereo unspecified), the z-score was 0.914. The value for `COCC(=C=CC[C@@H](O)c1ccccc1OCCO)CCO` was 0.454; that for `COCCOC(=O)N1C(=O)[C@@]2(c3cc(C#CCNC(N)=O)ccc31)[C@H](c1ccc(O)cc1)N1[C@H](c3ccccc3)[C@H](c3ccccc3)OC(=O)[C@H]1[C@@H]2C(=O)N1CCCCCCC1` was -0.0303. The value for `C=C(/C(=C/C[C@H](OC(=O)c1ccncc1)c1ccc(OCCO)cc1)c1cnc2ccccc2c1)C(C)C` was 1.11. In the case of `Cc1cc2c(c(=O)o1)[C@H](O)[C@H]1O[C@H]1C2=O`, the z-score is 0.716.

In the case of `COC(=O)[C@@H]1CC[C@H](C)[C@@H](c2ccc(C)cc2)N1C(=O)c1ccc(C=NOC[C@@H](O)COCc2ccco2)cc1`, the z-score was -0.0224. For the molecule `CO[C@@H]1COC(=O)[C@H](C)NC(=O)[C@@H](C)COC(=O)CCC[C@H]1C`, the z-score is 1.45. Turning to `CC(C)c1ccc(NN2C(C(O)c3ccc4c(c3)OCO4)C=CC3C(=O)N(c4ccccc4)C(=O)C32)cc1` (stereo unspecified), the z-score was 0.126. Consider `CCOC(=O)[C@H](Cc1ccccc1)NC(=O)CCC1CC(OC(=O)NCc2ccc3c(c2)OCO3)CC2(CCCC(COC(=O)NCc3ccccc3)O2)O1` (stereo partly specified), for which the z-score was -1.37.

On to `CC(C)(C)OC(=O)CC[C@]1(C(=O)NCc2ccccc2)N=C(c2ccc(OCCCO)cc2)O[C@H]1c1ccccc1`, for which the z-score was 1.14. With `Cc1ccc(C2CC=C(C(=O)O)CN2S(=O)(=O)c2ccc(C)cc2)cc1` (stereo unspecified), the z-score is 0.927.

With `CC[C@@H](c1ccccc1)n1c(=O)n2n(c1=O)[C@H]1[C@H](O)[C@@H]3O[C@@H]3C(=NOCC=C(C)CCC=C(C)C)[C@H]1CC2`, the z-score was 0.0313.

Consider `CC(CCC(=O)OC[C@H]1O[C@H](C#Cc2ccccc2)C=C[C@@H]1Oc1ccc(C)cc1)=NOC[C@@H](O)COCc1ccco1`, for which the z-score was 0.811.
